Assay results reported in PubChem BioAssay (NCI).
About 83,000 compounds went through this panel and 20% of them were active in at least one assay; those are over-represented in the sample as a whole.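 Testing used 96-well plates and a 48-hour single-concentration exposure. Example: -40 means 40% of the starting cells died.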 Values without a mark were called inactive. The source made the active and inactive calls. How the source made its calls: active means growth percent below 10; inactive means the rest.

Legend:
Experiment in all cases: NCI-60 one-dose screen, 48 h (100 = growth as untreated, 0 = no growth, -100 = all killed)
Conditions in all cases: 10 µM unless noted
[1] = tested on: NCI-H23 lung
[2] = tested on: NCI-H226 lung
[3] = tested on: NCI-H322M lung
[4] = tested on: HOP-62 NSCLC
[5] = tested on: NCI-H460 lung
[6] = tested on: HOP-92 NSCLC
[7] = tested on: NCI-H522 lung
[8] = tested on: A549/ATCC NSCLC
[9] = tested on: 786-0 renal
[10] = tested on: COLO 205 colon

Row | Structure (SMILES) | growth [1] | growth [2] | growth [3] | growth [4] | growth [5] | growth [6] | growth [7] | growth [8] | growth [9] | growth [10]
1 | CN1C(=O)CNC(=O)[C@H](NC(=O)c2nc3ccccc3cc2O)CSSC[C@H]1C(=O)NCCc1nc2ccccc2cc1O | 64.1% | 83.8% | 62.9% | 82.1% | 8.06% (active) | 128% | 42.9% | 38.8% | 112% | 1.34% (active)
2 | FC(F)(F)c1cc(Nc2ccc3c(OCCCN4CCOCC4)cccc3n2)ccc1Cl | 60.8% | 68.5% | 51.5% | 51.2% | 17.3% | 60.2% | 49.5% | 30.5% | -42.1% (active) | -38.1% (active)
3 | COc1ccc(N2C(=O)C(Oc3ccccc3)C2c2ccc(C)cc2)cc1 (stereo not given) | 91% | 114% | 103% | 104% | 103% | 66.8% | 94.2% | 90.5% | 98.5% | 107%
4 | COc1cc2oc(-c3ccc(O)cc3)cc(=O)c2c(O)c1-c1c(OC)cc(O)c2c(=O)cc(-c3ccc(O)cc3)oc12 | 31.9% | 70.8% | 28.8% | 27% | 11.8% | 62.3% | 45.8% | 69.8% | 48.8% | 67.5%
5 | Cc1ccc(-c2nc(SCC(=O)Nc3nc(-c4ccc(Cl)cc4)cs3)[nH]c(=O)c2C#N)cc1 | 95.1% | 89.5% | 101% | 94% | 105% | -13.3% (active) | 77.5% | 86.7% | 93.2% | 117%
6 | Cc1c(C(=O)NCCN2CCOCC2)cn2ncnc(Oc3ccc(NC(=O)Nc4ccc(Cl)c(C(F)(F)F)c4)cc3)c12 | 13.9% | 34.2% | 73.8% | 20.5% | 3.24% (active) | 7.32% (active) | 5.61% (active) | 13.4% | 12.3% | -25.4% (active)
7 | Cc1ccc2c(n1)C(=O)C(Cl)=C(Nc1ccccc1C(C)C)C2=O | 49.8% | 59.1% | 62.7% | 90.8% | 82.4% | 106% | 39.3% | 94.7% | 91.2% | 116%
8 | COc1ccc(-c2cc3c4c(nc5ccccc5c4c2)CC(c2cc(OC)c(OC)c(OC)c2)O3)cc1 (stereo not given) | 54.2% | -12.5% (active) | 54.2% | 34.7% | 12.8% | -7.6% (active) | 55.6% | 64.7% | -56.1% (active) | 67.5%
9 | NCCNc1nc2ccccc2c2c(=O)c3cccc(F)c3sc12 | 70% | 78.5% | 64.7% | 58% | 13.8% | 59.9% | 59.2% | 41.1% | 76.7% | 26.6%
10 | CSc1nc2ccc(C)cc2cc1/C=N/O | 99.4% | 76.7% | 94.3% | 82.8% | 91.1% | 72.2% | 75.7% | 71.8% | 89.9% | 102%
11 | CCOC(=O)c1cn2ncnc(Oc3ccc(NC(=O)NCCN4CCOCC4)c(Cl)c3)c2c1C | 99.6% | 92.9% | 88.7% | 87.1% | 100% | 91.7% | 93.9% | 99.2% | 102% | 100%
12 | COc1ccc(-c2ncnc3c2ncn3CC#CCCl)cc1 | 59.1% | 56.5% | 92% | 77.5% | 67.8% | 9.39% (active) | 49% | 60.1% | 36.4% | 80%
13 | OC(COc1ccccc1)CN1CCN(c2ccc(Cl)cc2)CC1 (stereo not given) | 95% | 95.3% | 115% | 123% | 105% | 80.5% | 98.3% | 87.1% | 102% | 99.3%
14 | CN(C)CCS(=O)(=O)Nc1cc(-c2ccc3ncc(C#N)c(Nc4ccc(F)c(Cl)c4)c3c2)cnc1Cl | -28.5% (active) | -15.2% (active) | -54.5% (active) | 0.0433% (active) | 0.906% (active) | -17.9% (active) | -39.8% (active) | -30.5% (active) | -20.1% (active) | -80.8% (active)
15 | NS(=O)(=O)c1ccc(-n2nc(-c3ccc(Cl)cc3)c3ccccc3c2=O)cc1 | 101% | 96.1% | 148% | 92.6% | 96.3% | 80.9% | 87.4% | 87.5% | 92.7% | 111%
16 | Cc1ccc(NC2=C(Cl)C(=O)c3nc(C)ccc3C2=O)cc1 | -30.5% (active) | 38.1% | 55.7% | 75.2% | 9.01% (active) | -71% (active) | -25.7% (active) | 54.6% | 21.6% | 106%
17 | Cc1ccc2sc3c(NCCCN)nc4ccccc4c3c(=O)c2c1 | 79.9% | 93.5% | 69.2% | 69.1% | -54.2% (active) | 44.8% | 59.4% | 43.5% | 76.7% | -42.9% (active)
18 | O=c1c2cc(F)ccc2sc2c(NCCO)nc3ccccc3c12 | 95.6% | 103% | 99.7% | 105% | 112% | 110% | 91.1% | 101% | 104% | 114%
19 | O=C(Nc1c2ccccc2nc2ccccc12)c1ccccc1CN1C(=O)c2ccccc2C1=O | 28.6% | 40.2% | 21% | 37.4% | 3.79% (active) | 38.5% | 23.7% | 18.8% | 38.9% | 9.84% (active)
20 | CCCCCCn1c(-c2ccc(C(=O)O/N=C(\N)c3ccc4c(c3)OCO4)cc2)nc(-c2ccccc2)c1-c1ccccc1 | -30.8% (active) | 64.6% | 73.9% | 64.8% | 4.23% (active) | -57.5% (active) | -58.9% (active) | -25.3% (active) | -65.9% (active) | 35.7%
21 | COc1ccc(-c2nc3sc(-c4ccc(Cl)cc4)cn3n2)cc1 | 58.5% | 50.1% | 17.8% | 39.6% | -39.3% (active) | 21.5% | 61% | -30.3% (active) | -75.8% (active) | 52.5%
22 | O=C1NC(=O)C(c2ccccc2)(c2ccccc2)N1Cc1cn(-c2c3ccccc3nc3ccccc23)nn1 | 85.5% | 99.5% | 92.9% | 87.5% | 74.1% | 67.3% | 15.9% | 78.2% | 87.3% | 107%
23 | CCOC(=O)Nc1ccc(-c2nc(-c3cccc(OC)c3)c(-c3ccnc(Br)c3)[nH]2)cc1 | 31.7% | 46.4% | 45.7% | 30.2% | 27.2% | 42.2% | 30.2% | 36.9% | 9.61% (active) | 49.2%
24 | N#Cc1c(Nc2cccc(Cl)c2)sc(C(=O)c2cc3cc(Cl)ccc3o2)c1N | 77% | 94% | 113% | 107% | 46.7% | 8.1% (active) | 34.8% | 94.1% | 96.9% | 89%
25 | CC(C)(C)NC(=O)C(OC(=O)c1cccc(Cl)c1)c1ccc(Cl)cc1 (stereo not given) | 101% | 94.9% | 98% | 80.9% | 106% | 93.8% | 71.1% | 90.9% | 99.2% | 103%
26 | O=C1/C(=C/c2ccccc2[N+](=O)[O-])Oc2ccc(O)c(O)c21 | 33.5% | 83.3% | 81% | 71.3% | 60.6% | 76.6% | -18% (active) | 72.3% | 47.2% | 57.7%
27 | COc1ccc2sc3c(NCCCNCCO)nc4ccccc4c3c(=O)c2c1 | 63.6% | 98% | 72.8% | 77.3% | -71.1% (active) | 31.2% | 70.6% | 62.6% | 63% | -35.4% (active)
